The full ranking holds about 110,000 compounds; the median of “z-score” is about -0.1, and the highest 2% start at about 2. The entries come from a sample that favours the highest values as a whole. Activity calls are given as the source filed them.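 How the source made its calls: active means z-score in the third read window above 3 or below -3; inactive means the rest.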
Each compound was assayed against Metabotropic glutamate receptor 8 (Rattus norvegicus) (UniProt P70579) (assay: rat mGluR8 modulators via GIRK flux, primary screen, cell-based, thallium flux, HTS (AID 488969)). Settings: HEK293 rat mGluR8, GIRK (G protein-gated inwardly rectifying potassium channel) thallium flux, FluoZin2; at 10 µM; stronger effect = higher value; submaximal glutamate (EC20) added with thallium.
Metabotropic glutamate receptor 8 (Rattus norvegicus), sequence (P70579 whole entry, looked up): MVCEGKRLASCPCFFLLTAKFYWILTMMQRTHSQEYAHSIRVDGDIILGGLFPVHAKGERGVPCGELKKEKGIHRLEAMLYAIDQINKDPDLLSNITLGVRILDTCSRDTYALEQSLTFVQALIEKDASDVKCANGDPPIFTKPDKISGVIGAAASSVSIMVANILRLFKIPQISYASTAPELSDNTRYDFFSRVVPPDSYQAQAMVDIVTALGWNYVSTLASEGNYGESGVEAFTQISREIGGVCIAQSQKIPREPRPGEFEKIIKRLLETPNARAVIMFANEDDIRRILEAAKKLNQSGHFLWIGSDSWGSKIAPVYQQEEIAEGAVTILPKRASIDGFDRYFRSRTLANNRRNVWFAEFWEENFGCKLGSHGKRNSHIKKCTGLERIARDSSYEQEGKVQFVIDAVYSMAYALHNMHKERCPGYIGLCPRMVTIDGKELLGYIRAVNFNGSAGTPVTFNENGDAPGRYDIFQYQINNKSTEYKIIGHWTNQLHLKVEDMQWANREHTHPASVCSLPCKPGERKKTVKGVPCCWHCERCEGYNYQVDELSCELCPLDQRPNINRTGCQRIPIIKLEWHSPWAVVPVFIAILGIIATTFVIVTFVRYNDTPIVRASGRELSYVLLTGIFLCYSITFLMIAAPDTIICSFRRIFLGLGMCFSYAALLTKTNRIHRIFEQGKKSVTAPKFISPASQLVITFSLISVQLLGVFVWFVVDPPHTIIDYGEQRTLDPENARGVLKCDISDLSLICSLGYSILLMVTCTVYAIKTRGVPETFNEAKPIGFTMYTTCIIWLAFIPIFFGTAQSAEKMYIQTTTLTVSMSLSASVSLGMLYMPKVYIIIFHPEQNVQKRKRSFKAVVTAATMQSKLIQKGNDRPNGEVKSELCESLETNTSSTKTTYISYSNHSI

| SMILES | z-score |
| --- | --- |
| O=C(/C=C/c1ccc2c(c1)OCCCO2)c1ccc2ccccc2c1O | 0.573 |
| CCCn1c(SCC(=O)c2ccc(OC)c(OC)c2)nc2c1c(=O)n(C)c(=O)n2C | -0.237 |
| CCn1c(SCC(=O)N2CCC(C(N)=O)(N3CCCCC3)CC2)nc2ccccc2c1=O | -1.2 |
| Cc1ccc(CCNC(=O)C2CCCN(S(=O)(=O)c3c(C)noc3/C=C/N(C)C)C2)cc1 (stereo not given) | -0.519 |
| CCOC(=O)CSc1nnc2cc(C)c3ccccc3n12 | -1.09 |
| CC(C)=CCC/C(C)=C/C=N/NC(=O)c1ccccc1[N+](=O)[O-] | -0.0423 |
| Cc1cc(NC(=O)c2cccc(S(=O)(=O)N3CCCCCC3)c2)no1 | 0.223 |
| CC(NC(=O)C1CCCCC1)C(=O)NC1=NCCS1 (stereo not given) | 0.00509 |
| CCOC(=O)c1c(-c2ccccc2)csc1NC(=S)N(CC)CC | 0.121 |
| O=C(O)CSCC(=O)Nc1ccccc1 | 0.00603 |
| CCOc1ccc2oc(-c3ccccc3)c(C(=O)N3CCN(CCO)CC3)c2c1 | -0.457 |
| CCCCOc1ccc(-c2nc(=S)[nH][nH]2)cc1 | 0.294 |
| Cc1ccc(OCC(=O)Nc2sc3c(c2C#N)CCC3)cc1C | -0.0369 |
| CC(OC(=O)CN(C)S(=O)(=O)c1ccc(Cl)cc1)C(=O)Nc1ncc(Cl)cc1Cl (stereo not given) | -0.285 |
| Clc1cccc(Cl)c1CO/N=C/c1c(-c2ccccc2)nc2n1CCS2 | -0.177 |
| CC(=O)Nc1c(C(=O)N2CCOCC2)cnn1-c1ccc(C)c(C)c1 | -0.0497 |
| CCCc1nn(C(=O)c2ccccc2)c2c1C(=O)CC(C)(C)C2 | 0.0989 |
| COc1ccc(/C=N/n2c(N)nc(-c3ccccc3)c2-c2ccccc2)cc1 | -0.377 |
| Cc1ccc(-c2nnc3c4ccccc4c(C)nn23)cc1S(=O)(=O)N1CCN(C)CC1 | -0.999 |
| Cc1ccn2c(C(=O)N/N=C/c3ccc(CNC(=O)C(=O)Nc4ccc(C)c(C)c4)o3)c(C)nc2c1 | 0.623 |
| CCCCNC(=O)c1ccccc1NC(=O)CN(c1ccccc1)S(=O)(=O)N(C)C | 2.11 |
| O=S(=O)(Nc1ccc(N2CCCCC2)cc1)c1cccs1 | -0.488 |
| O=c1c2ccccc2[nH]c(=S)n1CCC1=CCCCC1 | 0.577 |

| SMILES | z-score |
| --- | --- |
| Cc1ccc(N(C(=O)c2csnn2)C(C(=O)NC(C)(C)C)c2ccncc2)cc1 (stereo not given) | -0.134 |
| Cc1cc(-c2n[nH]c(=S)n2/N=C/c2ccc(C)s2)n[nH]1 | -0.0648 |
| Cc1cc(NC(=O)/C=C/c2ccccc2Cl)n(-c2nc3ccccc3[nH]2)n1 | 0.0437 |
| C=CCCCCCCCCc1nc(=S)[nH][nH]1 | 9.76 (active) |
| FC(F)(F)C1=CC(c2ccccc2)=NCCN1 | -0.25 |
| CCOc1ccc(NC(=O)NC23CC4CC(CC(C4)C2)C3)cc1 | 4.76 (active) |
| CCOc1ccc(OCC)c(NC(=O)C2CCN(S(=O)(=O)c3cccc4nonc34)CC2)c1 | 0.0264 |
| COc1cc2c(C(=O)N3CCN(C)CC3)c(C)n(-c3ccccc3)c2cc1Br | -0.333 |
| Cc1ccc(-c2cc3cccc[n+]3cc2-c2ccc(C)cc2)cc1 | -0.0109 |
| CC(C)OC(=O)c1c(N)sc2c1CCCC2 | 2.03 |
| Cc1cnc(C(=O)OCC(=O)Nc2ccc(C)c(S(=O)(=O)N3CCCCC3)c2)cn1 | -1 |
| CCOc1ccccc1N1C(=O)CC(N(O)c2ccccc2)C1=O (stereo not given) | -0.0542 |
| CC(=O)N1c2c(ccc3ccccc23)C(C)CC12CCCCC2 (stereo not given) | -0.635 |
| Cc1ccc(C(=O)NC(=S)Nc2ccc(S(=O)(=O)N(C)c3ccccc3)cc2)cc1 | 0.95 |
| Cn1c(C(=O)NCCCN2CCOCC2)cc2c(=O)n(C)c3ccccc3c21 | 0.0335 |
| O=C(CN(Cc1ccc2c(c1)OCO2)C(=O)c1cnsn1)NC1CCCC1 | -0.186 |
| COCCNC(=O)Cn1ncc2ccsc2c1=O | 2.25 |
| Cc1cccc(-n2ncc3c(NCCCO)ncnc32)c1 | 0.607 |
| O=C(NNS(=O)(=O)c1ccc(Cl)cc1)c1sccc1-n1cccc1 | 0.249 |
| CCNC(=S)NNC(=O)c1cc(-c2cccc(C)c2)nc2ccccc12 | 0.214 |
| COc1ccc(NC(=O)c2ocnc2C)cc1OC | -0.369 |
| CC(=C/c1ccccc1)/C=N/n1c(-c2ccco2)n[nH]c1=S | 2.16 |
| Cc1cc(NC(=O)CSc2nc(C3CC3)nc3sc(C)c(C)c23)no1 | 12.4 (active) |

| SMILES | z-score |
| --- | --- |
| Cc1ccccc1NC(=O)COC(=O)/C=C/c1cn(-c2ccccc2)nc1-c1cccnc1 | -0.0968 |
| CCCNC(=O)C(=O)Nc1ccc(N(C)C)cc1 | -0.0526 |
| O=C(CSc1ncccn1)Nc1ccc(N2CCOCC2)cc1 | -0.202 |
| CCCCCCC1CC(CSC(=N)N)OC1=O (stereo not given) | 0.116 |
| CCC(=O)n1nc(-c2cccnc2)nc1NCc1ccc(OC)cc1 | -5.08 (active) |
| CC1CN(C(=O)C2CCCC2)C(C)CN1C(=O)C1CCCC1 (stereo not given) | 0.888 |
| CCCCSc1nc(O)c(Cc2ccccc2)c(=O)[nH]1 | 0.379 |
| Cc1ccc(-c2cc(-c3ccccc3[N+](=O)[O-])[nH]n2)c(O)c1 | -0.292 |
| CCc1nnc(NC(=O)CCc2ccc(C)o2)s1 | 0.332 |
| COCCN=c1scc(-c2cccs2)n1/N=C/c1ccc(O)c(O)c1O | 2.93 |
| O=C(NC(NNc1ccc([N+](=O)[O-])cc1)(C(F)(F)F)C(F)(F)F)c1ccccc1Cl | -0.392 |
| CNc1nc(OCC(F)(F)F)nc(N2CCN(C34CC5CC(CC(C5)C3)C4)CC2)n1 | 0.418 |
| CCOC(=O)c1sc(NC(=S)NC(=O)c2ccccc2Cl)c(C(=O)OCC)c1C | 0.214 |
| CCCCOc1ccc(C(=O)N/C(=C\c2cccc([N+](=O)[O-])c2)C(=O)OC(C)C)cc1 | 0.536 |
| COc1cc(C)nc(N(C)S(=O)(=O)c2ccccc2Cl)n1 | -0.0755 |
| CCOc1ccc(Cn2ccnc2CCl)cc1[N+](=O)[O-] | -0.00871 |
| O=C(Cn1nnc(-c2ccccc2F)n1)NCCc1ccccc1 | -0.146 |
| CC(C)c1onc(C(=O)N2CCCCC2C)c1[N+](=O)[O-] (stereo not given) | -0.0403 |
| Cc1ccc(OCC(=O)N2N=C(C(F)(F)F)CC2(O)C(C)(C)C)cc1C (stereo not given) | 3.56 (active) |
| COc1ccc(C(=O)COc2ccc(NC(C)=O)cc2)cc1 | -0.0378 |
| O=C(O)CC(=O)Nc1cc(Cl)ccc1O | 0.845 |
| CC(=O)N1N=C(c2ccco2)CC1c1ccc(C)cc1 (stereo not given) | 0.0902 |
| CCC(c1nnnn1Cc1ccc(OC)cc1)N(CCCO)Cc1cc2cc3c(cc2[nH]c1=O)OCO3 (stereo not given) | 5.57 (active) |

| SMILES | z-score |
| --- | --- |
| COc1ccccc1NC(=O)CSc1ccc2nnc(-c3cccnc3)n2n1 | -0.277 |
| CC1(C)Cc2nc(NCCCO)c(C#N)cc2CO1 | 2.93 |
| Clc1ccc(Cc2ccc(SCc3ccccc3)nn2)c(Cl)c1 | 3.48 (active) |
| Cc1ccccc1NC1=NC(=S)N(c2ccccc2)C12CCOC(C)(C)C2 (stereo not given) | 12.6 (active) |
| S=C(NCC1CCCO1)Nc1ccc(Cl)cc1 (stereo not given) | 0.0149 |
| O=C(NC(=S)Nc1nc2ccccc2s1)c1ccco1 | 8.72 (active) |
| O=C(Nc1ccccc1)c1cccnc1N1CCCC1 | 0.569 |
| COc1ccc(-c2nc3ccccn3c2NCc2ccc3c(c2)OCO3)cc1 | -1.02 |
| Cc1ccc(C)n1-c1ccc(C(=O)NN)cc1 | 2.5 |
| CCCn1nnc(NC(=O)COc2ccc(CC)cc2)n1 | -0.0151 |
| CNC(=S)N1CCN(c2cccc(OC)c2)CC1 | 0.273 |
| O=C(OCc1nc2ccc(Cl)cc2n1CCO)c1ccc(O)cc1 | -0.133 |
| Cc1ccc(CC2CC(=O)N(c3nc4ccccc4n3C)C2=O)cc1 (stereo not given) | -0.156 |
| O=[N+]([O-])c1ccc(-c2cn(-c3ccc(Cl)cc3)c(=S)[nH]2)cc1 | 2.83 |
| CC1(C)NC(=O)N(CC(O)COc2ccc(-c3ccccc3)cc2)C1=O (stereo not given) | -0.0166 |
| CN1CC(=O)N(CC(=O)NCc2ccc3c(c2)OCO3)C1=O | -0.14 |
| CCOCC(=O)Nc1nc2ccc(C)cc2s1 | -0.0136 |
| Cc1ccc(Nc2nc3ccccc3s2)cc1 | 0.0689 |
| Cc1cc(NS(=O)(=O)c2ccc(NC(=O)c3oc4ccccc4c3C)cc2)no1 | 0.155 |
| O=C1CC(c2ccc(S(=O)(=O)Nc3cc(C(F)(F)F)cc(C(F)(F)F)c3)cc2)CN1 (stereo not given) | 0.112 |
| O=C1c2ccccc2CN1CCNS(=O)(=O)c1ccc(Cl)cc1 | -0.0894 |
| C/C(=N\NC(=S)Nc1ccc(F)cc1)C1CC1 | -0.155 |
| C=CCn1c(SCN2C(=O)c3ccccc3C2=O)nc2ccc(Cl)cc2c1=O | 12.6 (active) |

| SMILES | z-score |
| --- | --- |
| CCC/C(O)=C1\C(=O)CCCC1=NCCCCCC(=O)O | 0.156 |
| CC(C)n1c2ccccc2c2nc3ccccc3nc21 | -0.47 |
| CN(CCC#N)C(=O)CSc1ncnc2sc(-c3ccccc3)cc12 | 8.2 (active) |
| O=C(Cc1ccccc1)Nc1nc(=O)c2ccccc2s1 | 5.11 (active) |
| COc1ccc2nc(Nc3nc4cc5c(cc4s3)OCO5)sc2c1 | 0.175 |
| CCNC(=O)NC(=O)C(C)OC(=O)C1CCN(S(=O)(=O)c2ccc(C)c(C)c2)CC1 (stereo not given) | -0.143 |
| C/C(=N\NC(=O)Nc1ccccc1)c1ccc2ccccc2c1 | -0.112 |
| CCOC(=O)c1c(NC2=NS(=O)(=O)c3ccccc32)sc2c1CCC(C)C2 (stereo not given) | 0.00913 |
| O=C(CC1C(=O)N(c2ccccc2)C(=S)N1c1ccccc1)c1ccccc1 (stereo not given) | 0.466 |
| CC(C)CC(C(=O)O)N(Cc1ccccc1)Cc1ccccc1 (stereo not given) | -0.132 |
| COc1ccc(OC)c(S(=O)(=O)NCc2csc(-c3ccccc3)n2)c1 | -0.245 |
| CC12CCC(C(=O)N(CSC(=S)N/N=C\c3ccccc3Cl)C1=O)C2(C)C (stereo not given) | 16.2 (active) |
| CCOC(=O)c1cnc2cc3c(cn2c1=O)CCCC3 | 0.699 |
| COc1cc2c(=O)n(Cc3ccccc3)c(=O)n(CC(=O)NCCc3ccccc3)c2cc1OC | -0.669 |
| COc1cccc(C(=O)CSc2nnnn2C)c1 | -0.273 |
| COc1ccc(C2SCC(=O)N2CC23CC4CC(CC(C4)C2)C3)cc1 (stereo not given) | -0.23 |
| COc1ccc(CC(=O)NCCc2ccc(S(N)(=O)=O)cc2)cc1 | 0.445 |
| Cc1cc(/C=C(\C#N)C(=O)NC2CC2)c(C)[nH]1 | 0.155 |
| COc1ccc(OC)c(Nc2ncnc3c2cnn3-c2ccccc2)c1 | -0.143 |
| O=C(N/N=C/c1cnc2ccccc2n1)c1cccc(F)c1 | 0.223 |
| CC1CCN(c2ccccc2NC(=S)NC(=O)c2cccs2)CC1 | 1.61 |
| CCCCN(CCCC)S(=O)(=O)c1ccc(NC(=O)c2ccc([N+](=O)[O-])cc2Cl)cc1 | 3.01 (active) |
| O=C(O)CCCCCN1C(=O)/C(=C/c2ccncc2)SC1=S | -0.0629 |

From PubChem BioAssay AID488969 (Vanderbilt High Throughput Screening Facility, 2010)
